Test results: PubChem BioAssay (NCI)
About 79,000 compounds went through this panel and 15% of them were active in at least one assay; those are over-represented in the sample as a whole. Calls of active or inactive are those of the source. Cut-off read from the data, not from the text of the source: active = growth inhibition above about 70%; inactive = the rest.

How the values were obtained:
[1] = NCI Yeast Anticancer Drug Screen. Data for the rad52 strain (AID 147);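 note: 0% = growth of vehicle-treated control cultures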; settings: S. cerevisiae rad52 mutant growth inhibition, active compounds read high
How it was run: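 DNA repair-defective yeast; compound exposure; growth scored against vehicle controls.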

[2] = NCI Yeast Anticancer Drug Screen. Data for the wt1 strain (AID 149);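 note: 0% = growth of vehicle-treated wt1 cultures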; settings: S. cerevisiae wt1 strain (SPY 50644) growth inhibition, active compounds read high
How it was run: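 The wt1 strain was treated with compounds, and growth was compared with vehicle-treated cultures to give inhibition.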

[3] = NCI Yeast Anticancer Drug Screen. Data for the rad50EPP+ strain (AID 151);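 note: 0% = growth of vehicle-treated control cultures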; settings: S. cerevisiae rad50 mutant strain, active compounds read high
How it was run: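 rad50EPP+ yeast treated with test compounds. Readout: growth vs vehicle control.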

[4] = NCI Yeast Anticancer Drug Screen. Data for the mgt1 strain (AID 153); settings: S. cerevisiae mgt1 mutant growth inhibition, active compounds read high
How it was run: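 Growth inhibition relative to vehicle controls was scored for the mgt1 yeast strain after compound exposure.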

[5] = NCI Yeast Anticancer Drug Screen. Data for the rad50 strain (AID 155);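 note: 0% = growth of vehicle-only cultures of the same strain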; settings: S. cerevisiae rad50 strain growth inhibition, active compounds read high
How it was run: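 Cells are treated with compound, grown, and their growth is then scored against vehicle-only cultures of the same repair-deficient yeast strain.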

[6] = NCI Yeast Anticancer Drug Screen. Data for the mec2-1 strain (AID 157); settings: S. cerevisiae mec2-1 strain, active compounds read high
How it was run: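 Growth inhibition is read against vehicle-treated controls after compound exposure of the mec2-1 yeast strain, which is defective in DNA damage repair or cell cycle control.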

[7] = NCI Yeast Anticancer Drug Screen. Data for the rad14 strain (AID 159);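 note: 0% = growth of vehicle-treated control cultures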; settings: S. cerevisiae rad14 strain growth inhibition, active compounds read high
How it was run: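 Readout: yeast growth inhibition, referenced to vehicle-only cultures. Strain bears a defined alteration in DNA damage repair.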

[8] = NCI Yeast Anticancer Drug Screen. Data for the sgs1 mgt1 strain (AID 161);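 note: 0% = growth of cultures given vehicle only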; settings: S. cerevisiae sgs1 mgt1 strain, active compounds read high
How it was run: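 Compounds are added to genetically altered yeast, and growth is compared with cultures given vehicle alone to give percent inhibition.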

[9] = NCI Yeast Anticancer Drug Screen. Data for the CLN2oe strain (AID 163);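 note: 0% = growth of vehicle-only control cultures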; settings: S. cerevisiae CLN2oe strain, active compounds read high
How it was run: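 Compound-treated yeast; growth vs vehicle ctrl = % inhibition. Genetically altered strain (cell-cycle control).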

[10] = NCI Yeast Anticancer Drug Screen. Data for the cln2 rad14 strain (AID 165);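 note: 0% = growth equal to vehicle treated cultures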; settings: S. cerevisiae cln2 rad14 strain, active compounds read high
How it was run: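 Growth inhibition, relative to vehicle-treated controls, is the read-out. The test organism is a yeast strain with defined genetic alterations, cln2 rad14.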

[11] = NCI Yeast Anticancer Drug Screen. Data for the bub3 strain (AID 167); settings: S. cerevisiae bub3 mutant strain, active compounds read high
How it was run: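 Part of a panel of yeast mutants defective in DNA damage repair or cell cycle regulation. Each strain is grown with compound, and inhibition is calculated relative to solvent-treated cultures.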

[12] = NCI Yeast Anticancer Drug Screen. Data for the wt2 strain (AID 169);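 note: 0% = growth of vehicle-treated yeast cultures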; settings: S. cerevisiae wt2 strain growth inhibition, active compounds read high
How it was run: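 Compound exposure of yeast; growth compared with vehicle controls; inhibition reported.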

[13] = NCI Yeast Anticancer Drug Screen. Data for the mlh1 strain (AID 171);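 note: 0% = growth of vehicle-treated control cultures of the same strain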; settings: S. cerevisiae mlh1 strain growth inhibition, active compounds read high
How it was run: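 Compounds are applied to a genetically altered yeast strain, and its growth is compared with that of vehicle-treated cultures to give percent inhibition.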

[14] = NCI Yeast Anticancer Drug Screen. Data for the sgs1 strain (AID 173);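 note: 0% = growth of vehicle-only control cultures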; settings: S. cerevisiae sgs1 mutant, active compounds read high
How it was run: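 Compounds applied to genetically altered yeast; growth compared with vehicle-treated cultures to give % inhibition.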

[15] = NCI Yeast Anticancer Drug Screen. Data for the mlh1 rad18 strain (AID 175); settings: S. cerevisiae mlh1 rad18 strain growth inhibition, active compounds read high
How it was run: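 Cells of a genetically altered yeast strain, deficient in DNA damage repair, were treated with compound. Their growth was then compared with that of vehicle-treated cultures to give inhibition.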

[16] = NCI Yeast Anticancer Drug Screen. Data for the rad18 strain (AID 177); settings: S. cerevisiae rad18 mutant growth inhibition, active compounds read high
How it was run: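 Compounds are applied to a repair-deficient yeast strain, and growth is compared with that of vehicle-treated cultures to give percent inhibition.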

[17] = at 5.0 µM (retest, dose inferred, filed as 0.5)
[18] = at 50.0 µM (retest, dose inferred, filed as 5.0)

Measured: growth inhibition

N#[N+]c1c([O-])c2ccccc2c2ccccc12
inactive: [1]; at 1.2 µM 13% | [1]; at 3.7 µM 23% | [2]; at 1.2 µM 3% | [2]; at 3.7 µM 4% | [2]; at 11.0 µM 15% | [2]; at 33.0 µM 30% | [3]; at 1.2 µM 13% | [3]; at 3.7 µM 32% | [4]; at 1.2 µM 4% | [4]; at 3.7 µM 15% | [4]; at 11.0 µM 23% | [4]; at 33.0 µM 39% | [5]; at 1.2 µM 22% | [5]; at 3.7 µM 46% | [5]; [17] -23% | [5]; [18] 35% | [6]; at 1.2 µM 0% | [6]; at 3.7 µM 0% | [6]; [17] -1% | [6]; at 11.0 µM 7% | [6]; at 33.0 µM 60% | [6]; [18] 36% | [6]; at 50.0 µM 48.6% | [7]; at 1.2 µM 3% | [7]; at 3.7 µM 17% | [7]; at 11.0 µM 25% | [8]; [17] -5% | [8]; [18] 16% | [9]; at 1.2 µM 4% | [9]; at 3.7 µM 8% | [9]; at 11.0 µM 18% | [9]; at 33.0 µM 42% | [10]; [17] -41% | [10]; [18] 2% | [10]; at 50.0 µM 47.5% | [11]; at 1.2 µM 12% | [11]; at 3.7 µM 10% | [11]; [17] -14% | [11]; at 11.0 µM 24% | [11]; at 33.0 µM 54% | [11]; [18] 22% | [11]; at 50.0 µM 44% | [12]; at 1.2 µM 2% | [12]; at 3.7 µM 5% | [12]; at 11.0 µM 12% | [12]; at 33.0 µM 60% | [13]; at 1.2 µM -1% | [13]; at 3.7 µM -1% | [13]; at 11.0 µM 20% | [13]; at 33.0 µM 65% | [14]; at 1.2 µM 0% | [14]; at 3.7 µM 4% | [14]; at 11.0 µM 20% | [15]; [17] -29% | [15]; [18] 50% | [16]; at 1.2 µM 30% | [16]; at 3.7 µM 50%
active: [1]; at 11.0 µM 82% | [1]; at 33.0 µM 97% | [1]; at 100.0 µM 97% | [2]; at 100.0 µM 97% | [3]; at 11.0 µM 84% | [3]; at 33.0 µM 96% | [3]; at 100.0 µM 96% | [4]; at 100.0 µM 97% | [5]; at 11.0 µM 85% | [5]; at 33.0 µM 96% | [5]; at 50.0 µM 92.7% | [5]; at 100.0 µM 96% | [6]; at 100.0 µM 97% | [7]; at 33.0 µM 80% | [7]; at 100.0 µM 97% | [8]; at 50.0 µM 76.2% | [9]; at 100.0 µM 95% | [11]; at 100.0 µM 95% | [12]; at 100.0 µM 98% | [13]; at 100.0 µM 97% | [14]; at 33.0 µM 82% | [14]; at 100.0 µM 97% | [15]; at 50.0 µM 86% | [16]; at 11.0 µM 93% | [16]; at 33.0 µM 98% | [16]; at 100.0 µM 96%

CCCCCc1c(CCCC)c(=O)[nH]c2cc(CNCC(OC)OC)ccc12
inactive: [1]; at 1.2 µM 15% | [1]; at 3.7 µM 11% | [1]; at 11.0 µM 26% | [2]; at 1.2 µM 1% | [2]; at 3.7 µM 7% | [2]; at 11.0 µM 20% | [3]; at 1.2 µM -8% | [3]; at 3.7 µM -9% | [3]; at 11.0 µM 3% | [3]; at 33.0 µM 10% | [4]; at 1.2 µM -15% | [4]; at 3.7 µM -11% | [4]; at 11.0 µM 58% | [5]; at 1.2 µM 14% | [5]; at 3.7 µM 19% | [5]; [17] 8% | [5]; at 11.0 µM 52% | [6]; at 1.2 µM -9% | [6]; at 3.7 µM -9% | [6]; [17] -7% | [6]; at 11.0 µM 7% | [7]; at 1.2 µM -23% | [7]; at 3.7 µM 24% | [8]; [17] 8% | [8]; [18] 46% | [9]; at 1.2 µM 0% | [9]; at 3.7 µM 11% | [9]; at 11.0 µM 63% | [10]; [17] 26% | [11]; at 1.2 µM -6% | [11]; at 3.7 µM 4% | [11]; [17] 19% | [11]; at 11.0 µM 31% | [12]; at 1.2 µM 7% | [12]; at 3.7 µM 11% | [12]; at 11.0 µM 28% | [13]; at 1.2 µM -5% | [13]; at 3.7 µM 13% | [13]; at 11.0 µM 52% | [14]; at 1.2 µM 10% | [14]; at 3.7 µM 23% | [14]; at 11.0 µM 69% | [15]; [17] 50% | [16]; at 1.2 µM 10% | [16]; at 3.7 µM 19% | [16]; at 11.0 µM 14%
active: [1]; at 33.0 µM 98% | [1]; at 100.0 µM 94% | [2]; at 33.0 µM 98% | [2]; at 100.0 µM 94% | [3]; at 100.0 µM 93% | [4]; at 33.0 µM 98% | [4]; at 100.0 µM 94% | [5]; at 33.0 µM 98% | [5]; [18] 96% | [5]; at 50.0 µM 88.9% | [5]; at 100.0 µM 93% | [6]; at 33.0 µM 98% | [6]; [18] 98% | [6]; at 50.0 µM 91.3% | [6]; at 100.0 µM 95% | [7]; at 11.0 µM 89% | [7]; at 33.0 µM 98% | [7]; at 100.0 µM 93% | [8]; at 50.0 µM 91% | [9]; at 33.0 µM 98% | [9]; at 100.0 µM 94% | [10]; [18] 95% | [10]; at 50.0 µM 86.5% | [11]; at 33.0 µM 98% | [11]; [18] 97% | [11]; at 50.0 µM 91.2% | [11]; at 100.0 µM 94% | [12]; at 33.0 µM 98% | [12]; at 100.0 µM 94% | [13]; at 33.0 µM 98% | [13]; at 100.0 µM 95% | [14]; at 33.0 µM 99% | [14]; at 100.0 µM 95% | [15]; [18] 96% | [15]; at 50.0 µM 87% | [16]; at 33.0 µM 98% | [16]; at 100.0 µM 94%
